For 33 compounds, inhibition results are on record in ChEMBL document CHEMBL1961873, “Compounds: GSK PKIS; Assays: Nanosyn kinase panel” (2012).

Structures are written as SMILES.

The first test deals with CDK3/Cyclin E (Homo sapiens) (UniProt P24864+Q00526). The settings on record: at 1 µM.
Sequence of CDK3/Cyclin E (Homo sapiens) (P24864 whole entry, looked up): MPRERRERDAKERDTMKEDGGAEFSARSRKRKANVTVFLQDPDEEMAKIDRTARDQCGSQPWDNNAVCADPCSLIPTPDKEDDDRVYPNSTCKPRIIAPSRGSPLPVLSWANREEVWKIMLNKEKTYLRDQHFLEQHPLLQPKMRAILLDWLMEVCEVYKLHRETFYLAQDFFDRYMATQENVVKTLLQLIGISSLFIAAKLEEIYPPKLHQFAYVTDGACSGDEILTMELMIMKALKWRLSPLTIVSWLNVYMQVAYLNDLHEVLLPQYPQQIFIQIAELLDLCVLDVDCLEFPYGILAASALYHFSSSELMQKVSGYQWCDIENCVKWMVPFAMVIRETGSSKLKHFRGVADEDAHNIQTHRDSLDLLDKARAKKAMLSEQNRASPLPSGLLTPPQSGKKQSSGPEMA
Sequence of CDK3/Cyclin E (Homo sapiens) (Q00526 whole entry, looked up): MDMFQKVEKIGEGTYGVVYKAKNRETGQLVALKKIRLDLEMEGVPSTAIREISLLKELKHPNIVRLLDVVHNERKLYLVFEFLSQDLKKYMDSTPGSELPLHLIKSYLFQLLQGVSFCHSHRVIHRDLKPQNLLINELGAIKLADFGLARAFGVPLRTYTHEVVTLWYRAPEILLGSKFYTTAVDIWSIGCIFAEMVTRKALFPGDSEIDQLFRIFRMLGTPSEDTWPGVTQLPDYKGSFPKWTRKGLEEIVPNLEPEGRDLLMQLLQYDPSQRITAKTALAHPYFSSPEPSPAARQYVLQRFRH
`Nc1ccc(C#Cc2cncnc2Nc2ccc(OCc3cccc(F)c3)c(Cl)c2)cc1`: the inhibition is -1.01%.
As for `ON=C1CCc2cc(-c3nc(C4CCNCC4)[nH]c3-c3ccncc3)ccc21`, the inhibition worked out at 0.13%.
The same measure, in the same setting: as for `CS(=O)(=O)CCNCc1nc(-c2ccc3ncnc(Nc4ccc(OCc5cccc(C(F)(F)F)c5)cc4)c3c2)cs1`, the figure is -0.52%; as for `Cc1ccc2c(-c3ccnc(Nc4ccc5c(c4)OCCO5)n3)c(-c3ccc(C(F)(F)F)cc3)nn2n1`, -3.94%.
In the case of `CN(C)C(=O)O[C@H]1CN[C@H](C#Cc2cc3ncnc(Nc4ccc(OCc5cccc(F)c5)c(Cl)c4)c3s2)C1`, the inhibition is -2.05%.
Consider `COc1cc(/C=N/Nc2ncnc3c2cnn3C(C)C)ccc1O`, for which the inhibition is 27.6%.
As to `Cc1cc(Cl)cc2c1NC(=O)C2=NNc1ccc(S(N)(=O)=O)cc1`, the inhibition was -0.36%.
Take `Nc1nccc(-c2c(-c3ccc(F)cc3)nn3cc(C(F)(F)F)ccc23)n1`: the inhibition was -2.57%.
On the same count and under the same terms, as for `COC(=O)c1cncc(/C=C/c2c(C)cc(O)cc2C)c1`, the figure is -1.29%; as for `Cc1nc(-c2ccccc2)n2nc(NCCCN3CCOCC3)ncc12`, 0.9%; as for `Cc1ccc2c(c1)/C(=N/Nc1ccc(S(N)(=O)=O)cc1)C(=O)N2`, 57.3%.
Same read-out and setting: with `CCCN1CCCC(c2ccc(Nc3nc(Nc4cc(F)ccc4C(N)=O)c4cc[nH]c4n3)c(OC)c2)C1` (stereo unspecified) the figure was 0.01%.
The same measure, in the same setting: with `CN(c1ccc(NC(=O)Nc2ccc(OC(F)(F)F)cc2)cc1)c1ccnc(Nc2cccc(S(N)(=O)=O)c2)n1` the figure was 3.98%; with `O=C1Nc2ccccc2/C1=C/Nc1ccc2[nH]c(=O)[nH]c2c1`, 8.57%.
For `FC(F)(F)c1ccc(-c2nn3ncccc3c2-c2ccnc(Nc3ccc4c(c3)OCCO4)n2)cc1`, the inhibition turned out to be 4.1%.
For `N#Cc1c(NC(=O)c2ccccc2F)sc2c1CCCC2`, the inhibition is -1.38%.
As to `Cc1ccc(Nc2ccnc(Nc3cccc(C(N)=O)c3)n2)cc1O`, the inhibition came out at 4.71%.
Turning to `Cc1ccc(C(=O)NC2CC2)cc1-c1ccc2[nH]ncc2c1`, the inhibition was 0.41%.
With `COc1cc(Nc2nccc(-c3cnn4ncccc34)n2)cc(OC)c1`, the inhibition worked out at 74.3%.
Turning to `NS(=O)(=O)c1cccc(-c2cc3ccncc3cc2OCc2ccccc2)c1`, the inhibition stood at 0.51%.
Turning to `CC(C)c1ccc(Nc2nccc(-c3cnn4ncccc34)n2)cc1`, the inhibition amounted to 39%.
As to `CCOc1nccc2c1nc(-c1nonc1N)n2CC`, the inhibition is -0.38%.
Regarding `c1ccc(Cc2nc3ccc(Nc4ncnc5ccccc45)cc3[nH]2)cc1`, the inhibition stood at 1.71%.
Consider `Cc1ccc(O)cc1Nc1ccnc2ccc(S(C)(=O)=O)cc12`, for which the inhibition is -3.13%.
For `Cc1ccc(NC(=O)CC2CC2)cc1-c1ccc(C(=O)NCC2CC2)cc1`, the inhibition is -2.46%.
Regarding `O=S(=O)(CCOCc1ccc(-c2ccc3ncnc(Nc4ccc(OCc5cccc(F)c5)c(Cl)c4)c3c2)o1)c1ccccc1`, the inhibition was -2.84%.
In the case of `CCn1c(-c2nonc2N)nc2c(C#CC(C)(C)O)nc(OCCNC)cc21`, the inhibition is -2.48%.
Take `COc1cc2ncn(-c3cc(OCc4ccccc4S(C)(=O)=O)c(C#N)s3)c2cc1OC`: the inhibition came out at 2.11%.
Still for that read-out and setting: as for `Nc1nccc(C#Cc2cncnc2Nc2ccc(OCc3cccc(F)c3)c(Cl)c2)n1`, the figure is 0.78%; as for `CCn1c(-c2nonc2N)nc2ccc(F)cc21`, -3.51%; as for `NS(=O)(=O)c1ccc(NC=C2C(=O)Nc3ccc4ncsc4c32)cc1`, 97.8%.
On to `COC(=O)c1ccc2c(c1)C(=Cc1cc(Br)c(O)c(Br)c1)C(=O)N2`, for which the inhibition is -1.48%.
On the same count and under the same terms, as for `Cc1cc(-c2ccccn2)cc(C)c1/C=C/c1cncc(-c2nn[nH]n2)c1`, the figure is -2.71%.

A further test deals with Cyclin-dependent kinase 4 (Homo sapiens) (UniProt P11802). The settings on record: at 0.1 µM.
Sequence of Cyclin-dependent kinase 4 (Homo sapiens) (P11802 whole entry): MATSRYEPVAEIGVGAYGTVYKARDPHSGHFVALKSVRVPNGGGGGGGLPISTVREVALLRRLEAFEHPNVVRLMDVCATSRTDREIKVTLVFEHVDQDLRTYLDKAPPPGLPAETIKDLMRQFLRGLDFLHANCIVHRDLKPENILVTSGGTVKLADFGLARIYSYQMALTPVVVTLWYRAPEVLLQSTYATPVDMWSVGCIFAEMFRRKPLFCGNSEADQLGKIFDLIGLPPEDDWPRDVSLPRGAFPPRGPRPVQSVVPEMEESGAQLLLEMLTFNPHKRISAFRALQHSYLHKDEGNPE
On to `Nc1ccc(C#Cc2cncnc2Nc2ccc(OCc3cccc(F)c3)c(Cl)c2)cc1`, for which the inhibition is 1.19%.
Same read-out and setting: with `ON=C1CCc2cc(-c3nc(C4CCNCC4)[nH]c3-c3ccncc3)ccc21` the figure was 0.69%; with `CS(=O)(=O)CCNCc1nc(-c2ccc3ncnc(Nc4ccc(OCc5cccc(C(F)(F)F)c5)cc4)c3c2)cs1`, 4.15%; with `Cc1ccc2c(-c3ccnc(Nc4ccc5c(c4)OCCO5)n3)c(-c3ccc(C(F)(F)F)cc3)nn2n1`, 0.65%.
In the case of `CN(C)C(=O)O[C@H]1CN[C@H](C#Cc2cc3ncnc(Nc4ccc(OCc5cccc(F)c5)c(Cl)c4)c3s2)C1`, the inhibition was 1.82%.
On to `COc1cc(/C=N/Nc2ncnc3c2cnn3C(C)C)ccc1O`, for which the inhibition was found to be 3.37%.
The same measure, in the same setting: with `Cc1cc(Cl)cc2c1NC(=O)C2=NNc1ccc(S(N)(=O)=O)cc1` the figure was 0.78%; with `Nc1nccc(-c2c(-c3ccc(F)cc3)nn3cc(C(F)(F)F)ccc23)n1`, 0.37%.
As for `COC(=O)c1cncc(/C=C/c2c(C)cc(O)cc2C)c1`, the inhibition turned out to be 2.45%.
As to `Cc1nc(-c2ccccc2)n2nc(NCCCN3CCOCC3)ncc12`, the inhibition came out at 4.19%.
On to `Cc1ccc2c(c1)/C(=N/Nc1ccc(S(N)(=O)=O)cc1)C(=O)N2`, for which the inhibition came out at 1.36%.
Consider `CCCN1CCCC(c2ccc(Nc3nc(Nc4cc(F)ccc4C(N)=O)c4cc[nH]c4n3)c(OC)c2)C1` (stereo unspecified), for which the inhibition came out at 3.53%.
Still for that read-out and setting: with `CN(c1ccc(NC(=O)Nc2ccc(OC(F)(F)F)cc2)cc1)c1ccnc(Nc2cccc(S(N)(=O)=O)c2)n1` the figure was 0.85%.
The same measure, in the same setting: with `O=C1Nc2ccccc2/C1=C/Nc1ccc2[nH]c(=O)[nH]c2c1` the figure was 3.34%; with `FC(F)(F)c1ccc(-c2nn3ncccc3c2-c2ccnc(Nc3ccc4c(c3)OCCO4)n2)cc1`, 5.36%.
In the case of `N#Cc1c(NC(=O)c2ccccc2F)sc2c1CCCC2`, the inhibition is -0.94%.
As for `Cc1ccc(Nc2ccnc(Nc3cccc(C(N)=O)c3)n2)cc1O`, the inhibition is -2.5%.
On the same count and under the same terms, as for `Cc1ccc(C(=O)NC2CC2)cc1-c1ccc2[nH]ncc2c1`, the figure is -0.45%; as for `COc1cc(Nc2nccc(-c3cnn4ncccc34)n2)cc(OC)c1`, 44.9%; as for `NS(=O)(=O)c1cccc(-c2cc3ccncc3cc2OCc2ccccc2)c1`, 3.55%.
With `CC(C)c1ccc(Nc2nccc(-c3cnn4ncccc34)n2)cc1`, the inhibition came out at 9.51%.
On the same count and under the same terms, as for `CCOc1nccc2c1nc(-c1nonc1N)n2CC`, the figure is 0.99%.
Same read-out and setting: with `c1ccc(Cc2nc3ccc(Nc4ncnc5ccccc45)cc3[nH]2)cc1` the figure was 4.29%; with `Cc1ccc(O)cc1Nc1ccnc2ccc(S(C)(=O)=O)cc12`, 3.24%; with `Cc1ccc(NC(=O)CC2CC2)cc1-c1ccc(C(=O)NCC2CC2)cc1`, 1.69%.
As for `O=S(=O)(CCOCc1ccc(-c2ccc3ncnc(Nc4ccc(OCc5cccc(F)c5)c(Cl)c4)c3c2)o1)c1ccccc1`, the inhibition turned out to be 0.35%.
In the case of `CCn1c(-c2nonc2N)nc2c(C#CC(C)(C)O)nc(OCCNC)cc21`, the inhibition worked out at 5.94%.
For `COc1cc2ncn(-c3cc(OCc4ccccc4S(C)(=O)=O)c(C#N)s3)c2cc1OC`, the inhibition was found to be 3.64%.
Consider `Nc1nccc(C#Cc2cncnc2Nc2ccc(OCc3cccc(F)c3)c(Cl)c2)n1`, for which the inhibition worked out at 3.03%.
Take `CCn1c(-c2nonc2N)nc2ccc(F)cc21`: the inhibition was determined as 1.9%.
On the same count and under the same terms, as for `NS(=O)(=O)c1ccc(NC=C2C(=O)Nc3ccc4ncsc4c32)cc1`, the figure is 46.4%; as for `COC(=O)c1ccc2c(c1)C(=Cc1cc(Br)c(O)c(Br)c1)C(=O)N2`, 3.47%; as for `Cc1cc(-c2ccccn2)cc(C)c1/C=C/c1cncc(-c2nn[nH]n2)c1`, 6.05%.

As usually defined, the inhibition is the change of the read-out against control, counted positive when it falls.
